# Results published in PubChem BioAssay AID2796 (The Scripps Research Institute Molecular Screening Center, 2010).
# The campaign covered roughly 320,000 compounds. About 8,000 (2.5%) were called active. Cut-off read from the data, not from the text of the source: active = activation above about 47%; inactive = the rest. This excerpt belongs to a sample that is enriched for actives.
# Biological target: Aryl hydrocarbon receptor (Homo sapiens) (UniProt P35869)
# Experiment: AHR activators, primary screen, cell-based, luminescence, luciferase reporter, human (AID 2796);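 note: 0% = vehicle wells and 100% = reference agonist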
# Conditions: AHR-responsive luciferase reporter cells, at 5 µM, stronger effect = higher value
# Chain of Aryl hydrocarbon receptor (Homo sapiens) (P35869 whole entry, looked up): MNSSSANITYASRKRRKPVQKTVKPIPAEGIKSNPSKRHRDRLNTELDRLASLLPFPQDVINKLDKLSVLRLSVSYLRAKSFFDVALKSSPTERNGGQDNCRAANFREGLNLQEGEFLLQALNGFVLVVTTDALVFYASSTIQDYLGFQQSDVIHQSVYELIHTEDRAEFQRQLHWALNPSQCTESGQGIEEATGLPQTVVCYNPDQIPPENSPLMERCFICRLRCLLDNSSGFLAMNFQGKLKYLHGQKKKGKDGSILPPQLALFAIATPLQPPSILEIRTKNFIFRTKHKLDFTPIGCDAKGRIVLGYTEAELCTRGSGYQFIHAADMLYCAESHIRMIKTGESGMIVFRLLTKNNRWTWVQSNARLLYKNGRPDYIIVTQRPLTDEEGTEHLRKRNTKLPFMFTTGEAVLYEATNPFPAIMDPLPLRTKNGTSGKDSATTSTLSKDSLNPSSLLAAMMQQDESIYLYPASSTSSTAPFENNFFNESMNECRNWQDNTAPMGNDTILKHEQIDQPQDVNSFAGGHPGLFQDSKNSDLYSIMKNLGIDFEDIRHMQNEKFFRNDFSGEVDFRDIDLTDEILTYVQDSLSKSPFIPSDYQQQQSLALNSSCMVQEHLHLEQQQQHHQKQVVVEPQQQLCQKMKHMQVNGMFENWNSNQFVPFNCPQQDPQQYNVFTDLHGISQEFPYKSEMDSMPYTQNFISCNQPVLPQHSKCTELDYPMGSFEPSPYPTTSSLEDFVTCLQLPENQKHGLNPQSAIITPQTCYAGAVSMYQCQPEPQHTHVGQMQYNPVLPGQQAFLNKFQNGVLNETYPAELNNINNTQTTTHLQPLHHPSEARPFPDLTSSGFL
row,Compound,activation
1,O=C(C1CCN(C2CCN(Cc3cccc4c3OCO4)CC2)CC1)N1CCOCC1,4.05% (inactive)
2,Brc1ccc(-c2noc(-c3ccccc3)n2)o1,122% (active)
3,Cn1c(=O)c2c(nc(N3CCOCC3)n2CCNC2=NCCC2)n(C)c1=O,-1.68% (inactive)
4,COc1cccc(N2C(=O)CN(Cc3ccccc3)C2=S)c1,1.66% (inactive)
5,CCn1c(CSc2ncccn2)nnc1SCC(=O)N1c2ccccc2CC1C (stereo not drawn),-1.92% (inactive)
6,COc1ccc(C(=O)Nc2ccccc2C(=O)N/N=C/c2ccc(O)c(OC)c2)cc1,8.36% (inactive)
7,CCCc1c(C(=O)O)cnn1-c1ccc(Cl)cc1,-2.51% (inactive)
8,CC(C)CNC(=O)C(=O)Nc1ccc(N(C)C)cc1,48% (active)
9,Cc1ccc2occ(/C=N/NC(=O)c3ccccc3C)c(=O)c2c1,6.34% (inactive)
10,CCOC(=O)Cc1ncccc1C(=O)Nc1ccc(OC)cc1,2.4% (inactive)
11,CCCc1cc(=O)[nH]c(SCC(=O)N2C(C)CCCC2C)n1 (stereo not drawn),0.47% (inactive)
12,Cc1ccc(C)c(N2CCN(C(=O)Cn3ncn4cccc4c3=O)CC2)c1,49.4% (active)
13,CCC(C)NC(=O)C1c2ccccc2C(=O)N1Cc1ccccc1 (stereo not drawn),0.97% (inactive)
14,COC(=O)c1oc2ccc(Br)cc2c1NC(C)=O,1.12% (inactive)
15,Clc1cccc(Cl)c1Cn1nnc(-c2cccs2)n1,64.8% (active)
16,c1ccc(C2=Nc3cccc4cccc(c34)N2)cc1,19.3% (inactive)
17,CC[C@@]12C(=O)N(c3ccccc3)C(=O)N1[C@H](c1ccc(Br)cc1)[C@@H]1C(=O)N(C(C)(C)C)C(=O)[C@@H]12,-0.76% (inactive)
18,O=S(=O)(c1ccc(Br)cc1)c1nc(-c2ccccc2)oc1N1CCOCC1,3.81% (inactive)
19,Clc1ccc(CSc2nnc([C@@H]3CCCN3)o2)cc1,0.21% (inactive)
20,CCOc1cc(/C=C(\C#N)c2nc(-c3cccs3)c(NC(C)=O)s2)ccc1O,8.05% (inactive)
21,Nc1[nH][nH]c(=O)c1N=Nc1ccc2c(c1)OCO2,96.5% (active)
22,CCCCn1c(N)c(N(Cc2ccccc2OC)C(=O)COc2cc(C)ccc2Cl)c(=O)[nH]c1=O,4.71% (inactive)
23,Cc1ccc(S(=O)(=O)N(C)C)cc1NC(=O)CN1c2cccc3cccc(c23)S1(=O)=O,5.14% (inactive)
24,COc1ccc2[nH]c(C(=O)N/N=C/c3cc(OC)c(OC)c(OC)c3)cc2c1,30.9% (inactive)

row,Compound,activation
1,Cn1c(SCC(=O)c2ccc(F)cc2)nnc1-c1ccccn1,-0.55% (inactive)
2,O=C(NC(=S)Nc1ccccc1N1CCCCC1)c1ccc(F)cc1,19.9% (inactive)
3,Cc1cccc(C(=O)N2CCN(S(=O)(=O)N3CCCCC3)CC2)c1,0.85% (inactive)
4,CCN(c1ccc(NC(=O)COC(=O)CCc2nc3ccccc3n2-c2ccccc2)cc1)C(C)C,-1.26% (inactive)
5,O=C(c1cc2ccccc2s1)N1CCN(c2ccccn2)CC1,27.8% (inactive)
6,CSc1ncccc1C(=O)Nc1ccc(C)cn1,-0.65% (inactive)
7,COc1ccc(/C=N/NC(=O)c2cc(-c3cccc(C)c3)nc3ccccc23)cc1O,21.2% (inactive)
8,O=C(Cc1cccs1)Nc1cccc(-c2nc3ccccc3[nH]2)c1,75.8% (active)
9,Cc1ccsc1C(=O)NC1CCCCC1C (stereo not drawn),-0.06% (inactive)
10,O=C(Nn1cnc2ccccc2c1=O)c1ccccc1,4.61% (inactive)
11,CCOC(=O)N1CCN(C(=O)c2ccccc2SCC(=O)NCC2CCCCC2)CC1,1.83% (inactive)
12,CC(=O)Nc1ccc(C(=O)Nc2nc(-c3cc(C)n(Cc4ccccc4)c3C)cs2)cc1,2.48% (inactive)
13,O=C(CC1NCCc2ccccc21)Nc1cccc(Cl)c1 (stereo not drawn),8.99% (inactive)
14,CCc1ccc(NC(=O)CS(=O)CC(=O)N2CCN(c3ccccc3F)CC2)cc1 (stereo not drawn),-1.39% (inactive)
15,OCCCNc1nc(-c2ccccc2)c2cc(Cl)ccc2n1,3.68% (inactive)
16,Cn1nccc1NC(=O)Nc1ccc(OC(F)(F)F)cc1,3.12% (inactive)
17,C[C@H](CO)N1C[C@H](C)[C@@H](CN(C)S(=O)(=O)c2ccc(F)cc2)Oc2c(NC(=O)Nc3ccccc3)cccc2C1=O,0.64% (inactive)
18,COC(=O)CSc1ccc2nnc(CCNS(=O)(=O)c3ccc(C)cc3)n2n1,0.87% (inactive)
19,O=Cc1c(NCCc2cccc(F)c2)c2ccccc2[nH]c1=O,1.73% (inactive)
20,O=C(Nc1cccnc1Cl)c1cc(-c2ccccc2O)on1,5.22% (inactive)
21,Nc1ccc(S(=O)(=O)Nc2nccc(/C=C/c3ccc(Br)s3)n2)cc1,-1.58% (inactive)
22,CC(C)(C)c1ccc(C(=O)NCc2ccco2)cc1,9.26% (inactive)
23,Cc1cccc(N(C(=O)Cn2nnc(-c3ccc(C)o3)n2)C(C(=O)NC2CCCC2)c2ccncc2)c1 (stereo not drawn),-1.02% (inactive)
24,CC1CCCCC1NCC(=O)Nc1ccccc1C(=O)Nc1ccccc1 (stereo not drawn),-0.06% (inactive)

row,Compound,activation
1,COc1ccccc1NC(=O)Nc1nc(CC(=O)Nc2ccccc2F)cs1,25% (inactive)
2,NC(=O)c1ccccc1N=Cc1ccc2ccccc2c1,87.6% (active)
3,O=S(=O)(O)c1nc2ccccc2n1Cc1ccc(Cl)cc1Cl,3.2% (inactive)
4,CC(C)OC(=O)Cn1nc(C(F)(F)F)c2c1CCCC2,-2.63% (inactive)
5,O=C(O)c1ccccc1-c1ccccc1C(=O)NCCc1ccccc1,-1.22% (inactive)
6,Cc1cccc(C)c1NC(=O)C1(C)c2cccc[n+]2CC(=O)N1Cc1cccs1 (stereo not drawn),1.93% (inactive)
7,Cc1cc(=O)oc2c3c(cc(OCC(=O)NCc4ccccn4)c12)OC(C)(C)CC3,4.58% (inactive)
8,COc1cccc(-n2cc(C(=O)O)c3ccccc3c2=O)c1,-1.78% (inactive)
9,O=C(Nc1cc2c3c(c1)CC(=O)N3CCC2)c1ccccc1F,3.64% (inactive)
10,CC(C)n1ncc2c(C(=O)Nc3ccc(CC#N)cc3)cc(C3CC3)nc21,89.9% (active)
11,O=C(Cc1ccc([N+](=O)[O-])cc1)Nc1ccc(C(=O)N2CCOCC2)cc1,0.42% (inactive)
12,Fc1ccc(-c2ccc(NCCN3CCOCC3)nn2)cc1,2.58% (inactive)
13,COc1ccccc1NC(=O)c1cc(Cl)nc2ccccc12,48.5% (active)
14,CC(C)C(NC(=O)c1cccc(S(=O)(=O)N2CCOCC2)c1)C(=O)NCCc1ccccn1 (stereo not drawn),-6.5% (inactive)
15,Cc1ccc(Nc2nc(CSc3nnnn3-c3ccccc3)cc(=O)[nH]2)cc1,73.4% (active)
16,Cc1cccc(NC(=O)c2ccc(S(=O)(=O)N(C)c3ccccc3)cc2)n1,13.7% (inactive)
17,Cc1ccccc1OCCC(=O)OCC(=O)NC(C)c1ccccc1 (stereo not drawn),-2.01% (inactive)
18,CC(=O)Nc1cccc(-c2csc(Nc3cccc(C)n3)n2)c1,61.1% (active)
19,O=C(Nc1ccncc1)c1cc2ccccc2o1,0.11% (inactive)
20,CC(=O)c1ccccc1OCc1ccc(C(=O)c2ccccc2)cc1,0.89% (inactive)
21,O=C(COC(=O)c1n[nH]c2ccccc12)Nc1ccccc1Br,53.9% (active)
22,O=C1NC[C@@H](Cc2ccc(O)cc2)N(CCc2cccc(F)c2)C1=O,-0.45% (inactive)
23,c1ccc(-c2csc(N3CCc4ccccc4C3)n2)cc1,14.7% (inactive)
24,CN(C)C(=O)c1ccc(NC(=O)COC(=O)c2cc3c(s2)CCCCC3)cc1,-0.09% (inactive)

row,Compound,activation
1,Cn1c(NC(=O)c2ccccc2)nc2ccccc21,76.5% (active)
2,CCCCNC(=S)N/N=C1\CCCCc2ccccc21,13.7% (inactive)
3,COc1ccc(/C=N/Nc2cc(N3CCOCC3)nc(C)n2)c(OC)c1,69.5% (active)
4,Cc1ccc(C(=O)NNc2ncnc3ccccc23)cc1,19.4% (inactive)
5,C[C@H](C(=O)CC(=O)OC(C)(C)C)[C@H](O)c1ccc(C(F)(F)F)cc1,1.94% (inactive)
6,O=C(N/N=C/c1c[nH]c2ccccc12)c1cc2ccccc2o1,99% (active)
7,O=C(Nc1nc(-c2cccnc2)cs1)c1ccccc1F,11.7% (inactive)
8,COc1ccc(N2C(=O)c3ccccc3NC2c2ccc(OC)c(CN3CCOCC3)c2)cc1 (stereo not drawn),4.09% (inactive)
9,Cc1ccc(C(=O)N2CCN(S(=O)(=O)N3CCOCC3)CC2)cc1,4.12% (inactive)
10,Cc1nc(NC(CC(C)C)C(=O)O)c2nc(C)oc2n1 (stereo not drawn),1.08% (inactive)
11,Cc1ccc(S(=O)(=O)CCC(=O)OCC(=O)NCCc2ccc(S(N)(=O)=O)cc2)cc1,-0.33% (inactive)
12,FC(F)(F)c1cnc(Oc2ccccc2-c2nnc(-c3ccc(Cl)cc3)o2)c(Cl)c1,1.03% (inactive)
13,Cc1cc(O)c(C(=O)/C=C/c2c(F)c(F)c(F)c(F)c2F)c(=O)o1,99.4% (active)
14,CCc1ccccc1NC(=O)c1ccc2snnc2c1,0.7% (inactive)
15,OC(c1ccc(Cl)cc1)C(CN1CCOCC1)c1ccccc1 (stereo not drawn),2.39% (inactive)
16,Cc1ccc(F)cc1NC(=O)N1CCCN(c2ccc(C(F)(F)F)cn2)CC1,-3.14% (inactive)
17,CC(NS(=O)(=O)c1ccccc1)c1n[nH]c(=S)n1-c1ccccc1 (stereo not drawn),2.32% (inactive)
18,Cc1cccc(NC(=O)Nc2ccc3c(c2)OCO3)n1,180% (active)
19,Cc1ccc(-c2noc(CNC(=O)c3ccoc3C)n2)cc1,6.22% (inactive)
20,Cc1ccc2nc(Nc3ccccc3)cc(C)c2c1,26.6% (inactive)
21,Cc1nc(-c2ccc([N+](=O)[O-])cc2)c(-c2ccccc2)o1,1.84% (inactive)
